According to the supplement of paper PMC10849652:
About 7,900 targets were measured; listed, in parts, are those with a hit and a random draw of the rest. About 0.6% of all pairs of compound and target were hits. Unmarked numbers belong to inactive results.

Key:
Assay in all cases: log2 fold change, soluble protein after heating vs DMSO (PISA); higher = thermal stabilisation; K562 cells, 10 uM, 30 min; active = over 0.2 and 3.5 SD of the protein, either way, in both replicates (recomputed)
erlotinib = compound: C#Cc1cccc(Nc2ncnc3cc(OCCOC)c(OCCOC)cc23)c1 [erlotinib]
Procedure, shortened: (§1)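 Values are thermal stability changes relative to control samples and are taken from duplicates. They are stated as log2 fold changes. Before quantification by TMTpro 16plex LC-MS/MS with equalised channel sums, K562 cells at 2×10^6 cells/mL were treated with 10 μM compound for 30 min, heated in aliquots for 3 min across 48°C-58°C, pooled, extracted in PBS with 0.5% NP-40 at 4°C, and centrifuged at 21,000xg for 90 min to give the soluble supernatant.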

[1] = compound: C/C(=N\NC(=O)C1=CC(=CC=C1)S(=O)(=O)N2CCOCC2)/C3=C(C=CC(=C3)Cl)O
Procedure, shortened: as §1

[2] = compound: C1=CC(=C(C=C1Cl)C2=NC3=NC=CN=C3C(=N2)NC4=CC=NC=C4)F
Procedure, shortened: as §1

[3] = compound: C1=CC(=CC=C1C2=NC3=C(N2)C=C(C=C3)C(=O)N)OC4=CC=C(C=C4)Cl
Procedure, shortened: as §1

[4] = compound: C1=CC2=C(C=CC(=C2)/C=C\3/C(=O)NC(=NCC4=CC=CS4)S3)N=C1
Procedure, shortened: as §1

[5] = compound: C1=CC2=NC=CN=C2C=C1/C=C/3\C(=O)NC(=O)S3
Procedure, shortened: as §1

[6] = compound: C1=CC=C(C=C1)C2=NC(=C(N2)C3=CC=NC=C3)C4=CC(=C(C=C4)Cl)O
Procedure, shortened: as §1

[7] = compound: C1=CC=C2C(=C1)C3=NNC4=CC=CC(=C43)C2=O
Procedure, shortened: as §1

[8] = compound: C1CCN(C1)C(=O)NC2=CC=CC(=C2)NC3=NC=C(C(=N3)NCCC4=CN=CN4)Br
Procedure, shortened: as §1

[9] = compound: C1CN(CCC1(CC2=CC=C(C=C2)Cl)N)C3=NC=NC4=C3C=CN4
Procedure, shortened: as §1

Sequence of UniProt Q92696 (Q92696 whole entry, looked up): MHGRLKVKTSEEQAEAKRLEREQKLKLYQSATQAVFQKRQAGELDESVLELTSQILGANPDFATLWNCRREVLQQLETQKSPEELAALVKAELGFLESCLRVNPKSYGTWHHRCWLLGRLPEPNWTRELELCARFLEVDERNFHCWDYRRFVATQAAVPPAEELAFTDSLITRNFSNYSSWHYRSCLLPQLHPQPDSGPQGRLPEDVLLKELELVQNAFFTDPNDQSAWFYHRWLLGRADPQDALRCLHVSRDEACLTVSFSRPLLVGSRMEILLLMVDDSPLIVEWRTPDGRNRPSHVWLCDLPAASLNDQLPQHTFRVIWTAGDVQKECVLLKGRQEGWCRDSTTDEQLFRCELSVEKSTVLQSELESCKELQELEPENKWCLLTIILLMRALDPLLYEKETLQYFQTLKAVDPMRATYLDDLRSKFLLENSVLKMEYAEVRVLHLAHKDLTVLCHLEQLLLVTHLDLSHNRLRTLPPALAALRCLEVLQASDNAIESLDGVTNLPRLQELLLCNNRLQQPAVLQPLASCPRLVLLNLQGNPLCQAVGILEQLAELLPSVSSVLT
Sequence of UniProt Q96T23 (Q96T23 whole entry, looked up): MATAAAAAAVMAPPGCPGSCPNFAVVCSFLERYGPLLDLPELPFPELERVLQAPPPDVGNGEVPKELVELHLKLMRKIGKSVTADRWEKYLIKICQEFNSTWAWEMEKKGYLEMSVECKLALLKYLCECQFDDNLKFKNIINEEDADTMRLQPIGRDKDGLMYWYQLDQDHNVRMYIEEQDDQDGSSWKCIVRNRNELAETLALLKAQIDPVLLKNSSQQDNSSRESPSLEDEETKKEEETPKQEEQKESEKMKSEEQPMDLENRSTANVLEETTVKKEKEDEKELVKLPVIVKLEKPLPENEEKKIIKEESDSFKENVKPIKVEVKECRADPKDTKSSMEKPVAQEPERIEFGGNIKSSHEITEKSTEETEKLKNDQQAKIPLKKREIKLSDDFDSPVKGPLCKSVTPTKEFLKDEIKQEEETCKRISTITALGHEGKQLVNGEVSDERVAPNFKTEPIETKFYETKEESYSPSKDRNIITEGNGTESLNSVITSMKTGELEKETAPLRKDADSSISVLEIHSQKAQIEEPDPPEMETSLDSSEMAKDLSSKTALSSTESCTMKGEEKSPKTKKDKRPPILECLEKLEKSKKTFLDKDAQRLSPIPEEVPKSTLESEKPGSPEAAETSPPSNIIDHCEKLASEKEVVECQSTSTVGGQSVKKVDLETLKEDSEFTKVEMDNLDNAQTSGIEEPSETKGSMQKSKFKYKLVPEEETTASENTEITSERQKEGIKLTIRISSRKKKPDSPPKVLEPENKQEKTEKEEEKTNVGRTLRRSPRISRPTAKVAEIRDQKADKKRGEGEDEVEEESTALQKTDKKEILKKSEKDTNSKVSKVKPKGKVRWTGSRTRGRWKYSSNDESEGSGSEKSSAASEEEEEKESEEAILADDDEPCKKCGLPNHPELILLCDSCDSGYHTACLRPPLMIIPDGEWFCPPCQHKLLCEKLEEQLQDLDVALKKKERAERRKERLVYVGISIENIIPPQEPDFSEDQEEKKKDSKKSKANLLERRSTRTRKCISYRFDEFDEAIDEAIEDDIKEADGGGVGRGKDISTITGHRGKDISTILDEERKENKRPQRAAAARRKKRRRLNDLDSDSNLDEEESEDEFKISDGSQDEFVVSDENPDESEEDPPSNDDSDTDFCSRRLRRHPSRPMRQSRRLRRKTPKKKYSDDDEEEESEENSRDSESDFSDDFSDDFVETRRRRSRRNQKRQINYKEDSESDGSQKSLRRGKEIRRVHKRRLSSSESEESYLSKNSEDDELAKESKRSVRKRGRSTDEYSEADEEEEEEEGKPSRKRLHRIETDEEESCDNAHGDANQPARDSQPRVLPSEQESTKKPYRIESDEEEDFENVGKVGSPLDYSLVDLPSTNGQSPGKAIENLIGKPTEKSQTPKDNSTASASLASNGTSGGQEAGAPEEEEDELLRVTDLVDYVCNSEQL
Sequence of UniProt Q8N5L8 (Q8N5L8 whole entry, looked up): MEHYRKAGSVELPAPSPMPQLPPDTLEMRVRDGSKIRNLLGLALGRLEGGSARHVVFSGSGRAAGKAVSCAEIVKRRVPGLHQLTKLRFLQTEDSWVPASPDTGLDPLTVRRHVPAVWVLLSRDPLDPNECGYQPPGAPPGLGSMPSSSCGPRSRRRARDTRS
Sequence of UniProt P27694 (P27694 whole entry, looked up): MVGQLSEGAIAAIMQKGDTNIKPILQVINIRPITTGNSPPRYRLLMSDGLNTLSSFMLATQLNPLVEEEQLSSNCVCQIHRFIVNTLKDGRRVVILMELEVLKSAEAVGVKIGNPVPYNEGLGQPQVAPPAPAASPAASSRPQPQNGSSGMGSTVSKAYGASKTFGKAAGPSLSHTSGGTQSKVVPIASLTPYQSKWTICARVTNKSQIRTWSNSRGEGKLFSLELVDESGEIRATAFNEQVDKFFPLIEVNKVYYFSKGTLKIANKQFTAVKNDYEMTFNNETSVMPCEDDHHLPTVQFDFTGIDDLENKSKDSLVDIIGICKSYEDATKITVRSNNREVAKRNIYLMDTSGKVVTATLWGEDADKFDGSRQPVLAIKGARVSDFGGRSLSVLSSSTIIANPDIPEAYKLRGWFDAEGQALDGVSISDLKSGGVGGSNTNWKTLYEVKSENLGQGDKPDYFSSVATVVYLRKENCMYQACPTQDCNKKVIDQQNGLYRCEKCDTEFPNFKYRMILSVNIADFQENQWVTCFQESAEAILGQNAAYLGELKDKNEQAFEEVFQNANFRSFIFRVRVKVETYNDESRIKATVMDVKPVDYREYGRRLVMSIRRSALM
Sequence of UniProt Q04864 (Q04864 whole entry, looked up): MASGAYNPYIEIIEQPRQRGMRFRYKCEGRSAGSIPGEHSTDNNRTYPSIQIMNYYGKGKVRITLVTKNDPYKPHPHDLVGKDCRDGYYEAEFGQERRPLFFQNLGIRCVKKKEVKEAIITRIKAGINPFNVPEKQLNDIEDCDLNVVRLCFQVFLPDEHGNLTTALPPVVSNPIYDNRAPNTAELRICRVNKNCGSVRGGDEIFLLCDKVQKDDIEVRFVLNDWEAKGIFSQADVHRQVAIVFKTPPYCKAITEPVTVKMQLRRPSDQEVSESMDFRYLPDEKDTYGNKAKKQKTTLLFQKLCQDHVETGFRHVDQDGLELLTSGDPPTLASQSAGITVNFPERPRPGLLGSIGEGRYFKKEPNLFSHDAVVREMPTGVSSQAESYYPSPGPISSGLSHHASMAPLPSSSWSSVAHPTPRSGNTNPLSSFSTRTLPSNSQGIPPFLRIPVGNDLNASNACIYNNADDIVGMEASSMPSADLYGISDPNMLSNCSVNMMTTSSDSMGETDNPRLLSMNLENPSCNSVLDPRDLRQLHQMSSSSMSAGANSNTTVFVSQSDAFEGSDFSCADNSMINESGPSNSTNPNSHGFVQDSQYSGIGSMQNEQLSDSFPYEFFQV
Sequence of UniProt Q86VR2 (Q86VR2 whole entry, looked up): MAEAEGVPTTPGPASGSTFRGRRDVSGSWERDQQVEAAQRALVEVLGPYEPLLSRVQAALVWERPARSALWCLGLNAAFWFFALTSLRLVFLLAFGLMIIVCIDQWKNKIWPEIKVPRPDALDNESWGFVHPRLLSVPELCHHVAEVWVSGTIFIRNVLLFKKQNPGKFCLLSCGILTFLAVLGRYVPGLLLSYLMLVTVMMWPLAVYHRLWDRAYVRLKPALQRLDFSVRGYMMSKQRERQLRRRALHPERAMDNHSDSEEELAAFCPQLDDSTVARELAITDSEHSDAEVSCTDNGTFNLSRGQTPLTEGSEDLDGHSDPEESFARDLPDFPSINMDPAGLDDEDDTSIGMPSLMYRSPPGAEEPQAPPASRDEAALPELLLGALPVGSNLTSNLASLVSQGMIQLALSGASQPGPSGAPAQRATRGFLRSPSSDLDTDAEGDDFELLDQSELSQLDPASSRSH
Sequence of UniProt Q06609 (Q06609 whole entry, looked up): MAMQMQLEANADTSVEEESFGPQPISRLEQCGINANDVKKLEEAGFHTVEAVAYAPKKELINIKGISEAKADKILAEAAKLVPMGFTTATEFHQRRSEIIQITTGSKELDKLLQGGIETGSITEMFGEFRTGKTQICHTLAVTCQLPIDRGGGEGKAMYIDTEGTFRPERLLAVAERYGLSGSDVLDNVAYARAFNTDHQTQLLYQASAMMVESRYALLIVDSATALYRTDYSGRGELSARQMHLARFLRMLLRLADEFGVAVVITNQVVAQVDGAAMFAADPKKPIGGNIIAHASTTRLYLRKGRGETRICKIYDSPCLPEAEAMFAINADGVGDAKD

Target	log2 fold change (erlotinib)	log2 fold change [1]	log2 fold change [2]	log2 fold change [3]	log2 fold change [4]	log2 fold change [5]	log2 fold change [6]	log2 fold change [7]	log2 fold change [8]	log2 fold change [9]
RDH10 (UniProt Q8IZV5)	0.122	0.065	0.024	0.003	0.204	-0.035	0.077	0.039	-0.008	0.235
SEPTIN5 (UniProt G3XAH0)	0.009	-0.251	0.146	0.076	-0.022	-0.035	0.014	-0.24	0.009	0.049
RBM27 (UniProt Q9P2N5)	0.034	0.079	0.003	0.022	-0.039	-0.01	-0.067	0.022	-0.061	-0.128
RANBP2 (UniProt P49792)	-0.107	0.007	0.062	0.081	0.082	0.003	-0.007	-0.028	0.005	0
RPP25L (UniProt Q8N5L8)	0.274 (active)	-0.004	-0.029	0.031	-0.001	0.041	0.014	-0.065	0.01	0.01
RPS27A (UniProt P62979)	-0.246	-0.143	-0.207	0.016	-0.136	-0.033	0.004	-0.062	0.111	-0.098
RETREG3 (UniProt Q86VR2)	0.004	0.072	0.037	0.031	-0.053	0.07	0.062	-0.087	-0.029	0.032
SH3GLB2 (UniProt Q9NR46)	0.048	0.081	-0.044	-0.021	0	0.01	-0.033	-0.021	-0.022	-0.013
RAB8B (UniProt Q92930)	0.258	0.085	0.332 (active)	0.028	-0.02	0.145	0.029	0.012	0.027	-0.043
RBM22 (UniProt Q9NW64)	-0.013	-0.037	-0.061	-0.009	-0.117	0.038	-0.084	-0.051	0	0.121
RHEB (UniProt Q15382)	0.028	0.042	0.075	-0.041	0.008	0.008	-0.008	-0.004	-0.005	0.041
SEC24A (UniProt O95486)	0.084	0.097	0.031	-0.018	0.033	-0.022	0.036	0.022	-0.026	0.011
RPA1 (UniProt P27694)	0.003	0.07	0.147	0.008	-0.005	0.003	0.027	0.075	-0.013	-0.021
SEC23IP (UniProt Q9Y6Y8)	0.03	0.022	-0.013	-0.037	0.028	0.229	-0.023	-0.027	-0.008	-0.061
RAP1GDS1 isoform 5 (UniProt P52306)	0.019	-0.012	-0.021	-0.013	0.027	0.106	-0.016	-0.038	-0.023	-0.077
RABGAP1L isoform 3 (UniProt Q5R372)	0.087	0.052	0.161	-0.021	0.029	0.033	-0.001	0.035	0.004	0.007
SCAMP2 (UniProt O15127)	0.014	0.141	0.081	0.011	-0.154	0.063	0.055	0.057	-0.116	0.087
SGPL1 (UniProt O95470)	-0.038	-0.019	-0.088	-0.047	0.05	-0.029	0.01	-0.001	-0.035	-0.145
RNF167 (UniProt Q9H6Y7)	-0.133	-0.073	-0.069	0.052	0.025	0.025	-0.004	-0.07	-0.018	-0.009
RPA3 (UniProt P35244)	-0.007	0.156	0.084	0.008	-0.058	-0.007	0.115	0.032	-0.128	-0.027
SETD3 (UniProt Q86TU7)	0.01	-0.007	0.04	0.009	0.06	0.002	0.031	0.004	-0.015	0.044
RCN3 (UniProt Q96D15)	0.033	0.013	0.058	0.048	0.03	-0.029	-0.057	-0.023	0.07	-0.103
RABGGTA (UniProt Q92696)	0.068	0.018	0.065	0.001	0.063	0.025	0.036	0.043	0.005	0.122
RBM4 (UniProt Q9BWF3)	0.02	0	-0.102	0.011	-0.012	0.054	-0.041	-0.035	0.012	-0.009
RPS3A (UniProt P61247)	-0.178	-0.041	-0.232	0.062	-0.039	-0.035	-0.028	0	0.088	-0.162
RRAGB (UniProt Q5VZM2)	-0.028	0.047	0.004	0.023	-0.13	0	0.021	0.082	-0.048	0.037
REL (UniProt Q04864)	0.076	-0.013	-0.007	0.003	0.024	-0.037	-0.029	-0.013	-0.082	0.01
SCG3 (UniProt Q8WXD2)	-0.076	0.141	0.023	0.088	0.09	-0.015	0.103	-0.094	-0.05	0.036
RAD51 (UniProt Q06609)	0.29	0.06	0.044	0.032	0.067	0.017	-0.025	-0.032	-0.014	0.013
RSF1 (UniProt Q96T23)	0.034	0.152	0.031	0.126	0.039	0.012	0.089	-0.057	0.01	0.006
